Experimental data taken from PubChem BioAssay AID493074 (National Center for Advancing Translational Sciences (NCATS), 2011).
The list shows a part of the results. Inconclusive results are not listed. Activity calls are given as the source filed them. The call rests on the fitted dose curve; in most records, active means well fitted cell-killing curve with a large enough effect; inconclusive means small, poorly fitted or top-dose-only effect; inactive means no such curve, though single readings can be large or run the other way.

Test: H358 Cell Viability Secondary Assay for qHTS Assay for Epigenetic Modulators: Round 2
Conditions: H358 NSCLC viability, ATP luminescence, 72 h
From the text: NIH Molecular Libraries Screening Centers Network [MLSCN] NIH Chemical Genomics Center [NCGC] MLSCN Grant: 1 X01 MH079860-01 Assay Provider: Elisabeth D. Martinez, University of Texas SW Medical Center NCGC Assay Overview: This secondary assay characterizes selected actives identified in the qHTS of the Locus Derepression (LDR) assay (PubChem AID 1865). The LDR assay detects the derepression of a GFP reporter that is stably integrated in a region of the genome of murine c127i mammary cells that is presumably silenced. Compounds that cause derepression of the locus to express GFP are identified by enumerating GFP positive cells using a laser-scanning microplate cytometer. Selected LDR actives were assayed for killing of H358 non-small cell lung carcinoma (NSCLC) cells. […] Cell viability was measured using a luminescence-based detection reagent that measures cellular ATP levels.
NCGC Assay Protocol Summary H358 cells were seeded at 125 cells/5 uL/well in white, solid bottom, 1536 well plates (Greiner). […] Plates were incubated 72 hours at 37deg C and 5% CO2, then 3.5 uL/well CellTiter-Glo(R) (Promega) detection reagent was added, plates were incubated at ambient temperature for 10 minutes and luminescence was measured by a ViewLux (Perkin Elmer) reader. […] A quantitative high-throughput screen identifies potential epigenetic modulators of gene expression. […]

Structure (SMILES) | Potency
O=C1NC(=O)N(CCc2ccc(F)cc2)C(=O)/C1=C/C=C/c1ccccc1 | 8.88 µM (active)
